PubChem BioAssay AID1159580 (chemical genetic matrix, 2015)
Several values for one entry are separate records, joined by “and”; a condition that tells them apart may be missing. Equal values may be shown once. About 2,000 (36%) of roughly 5,500 compounds were called active. Another 18% or so got no clear call; they are omitted. Cut-off read from the data, not from the text of the source: active = normalized growth mostly below about 0.91 (no sharp cut-off); inconclusive = no clear call, values can overlap the other calls; inactive = mostly above about 0.92. This is one part of the list. Some structures have more than one record in an assay (separate samples or runs), and their calls can disagree.

Test: chemical genetic growth profiling, strain panel (AID 1159580);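 note: tested at 20 µM; growth read once vehicle control cultures reached saturation at 30 °C; 1 = growth at the plate median or of vehicle wells; lower values mean less growth of the strain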
Details: growth OD

Measured: normalized growth

C/C=C/CC(C)C(O)C1C(=O)NC(CC)C(=O)N(C)CC(=O)N(C)C(CC(C)C)C(=O)NC(C(C)C)C(=O)N(C)C(CC(C)C)C(=O)NC(C)C(=O)NC(C)C(=O)N(C)C(CC(C)C)C(=O)N(C)C(CC(C)C)C(=O)N(C)C(C(C)C)C(=O)N1C (stereo unspecified)
active: S. cerevisiae deletion strains, locus YKR001C, strain vps1, stronger effect = lower value 0.619 | S. cerevisiae deletion strains, locus YLR039C, strain RIC1, stronger effect = lower value 0.621 | S. cerevisiae deletion strains, locus YLR262C, strain YPT6 (second series), stronger effect = lower value 0.573 | S. cerevisiae deletion strains, locus YLR262C, strain YPT6, stronger effect = lower value 0.509 | S. cerevisiae deletion strains, locus YLR342W, strain FKS1 (second series), stronger effect = lower value 0.173 | S. cerevisiae deletion strains, locus YLR342W, strain FKS1, stronger effect = lower value 0.247 | S. cerevisiae deletion strains, locus YMR231W, strain pep5, stronger effect = lower value 0.404
0.292 (active) and 1.01 (inactive): S. cerevisiae deletion strains, locus YMR307W, strain GAS1, stronger effect = lower value
inactive: S. cerevisiae deletion strains, locus YJR075W, strain HOC1, stronger effect = lower value 0.978 | S. cerevisiae deletion strains, locus YKL009W, strain mrt4, stronger effect = lower value 1.01 | S. cerevisiae deletion strains, locus YKL068W, stronger effect = lower value 1 | S. cerevisiae deletion strains, locus YKL085W, strain MDH1 (second series), stronger effect = lower value 0.984 | S. cerevisiae deletion strains, locus YKL085W, strain MDH1, stronger effect = lower value 0.984 | S. cerevisiae deletion strains, locus YKL160W, strain elf1, stronger effect = lower value 1.04 | S. cerevisiae deletion strains, locus YKL190W, strain CNB1, stronger effect = lower value 0.999 | S. cerevisiae deletion strains, locus YKR026C, strain gcn3, stronger effect = lower value 1.01 | S. cerevisiae deletion strains, locus YKR091W, strain srl3, stronger effect = lower value 1.02 | S. cerevisiae deletion strains, locus YLL001W, strain dnm1, stronger effect = lower value 1.02 | S. cerevisiae deletion strains, locus YLL026W, stronger effect = lower value 1.01 | S. cerevisiae deletion strains, locus YLL041C, strain sdh2, stronger effect = lower value 1.02 | S. cerevisiae deletion strains, locus YLR027C, strain aat2, stronger effect = lower value 1.02 | S. cerevisiae deletion strains, locus YLR058C, strain SHM2, stronger effect = lower value 1.01 | S. cerevisiae deletion strains, locus YLR102C, strain apc9, stronger effect = lower value 1.01 | S. cerevisiae deletion strains, locus YLR113W, strain HOG1, stronger effect = lower value 0.986 | S. cerevisiae deletion strains, locus YLR221C, strain rsa3, stronger effect = lower value 1.02 | S. cerevisiae deletion strains, locus YLR258W, strain gsy2, stronger effect = lower value 1.01 | S. cerevisiae deletion strains, locus YLR268W, strain sec22, stronger effect = lower value 1.01 | S. cerevisiae deletion strains, locus YLR320W, strain mms22, stronger effect = lower value 1.01 | S. cerevisiae deletion strains, locus YLR330W, strain CHS5, stronger effect = lower value 1.01 | S. cerevisiae deletion strains, locus YLR357W, strain rsc2, stronger effect = lower value 0.978 | S. cerevisiae deletion strains, locus YLR370C, strain arc18, stronger effect = lower value 1.01 | S. cerevisiae deletion strains, locus YLR371W, strain rom2, stronger effect = lower value 1.03 | S. cerevisiae deletion strains, locus YLR384C, strain iki3, stronger effect = lower value 1.01 | S. cerevisiae deletion strains, locus YLR418C, strain cdc73, stronger effect = lower value 0.925 | S. cerevisiae deletion strains, locus YML016C, strain PPZ1, stronger effect = lower value 1.02 | S. cerevisiae deletion strains, locus YML032C, strain rad52, stronger effect = lower value 1.04 | S. cerevisiae deletion strains, locus YML120C, strain ndi1, stronger effect = lower value 1.02 | S. cerevisiae deletion strains, locus YML124C, strain tub3, stronger effect = lower value 1.03 | S. cerevisiae deletion strains, locus YMR058W, strain fet3, stronger effect = lower value 1.02 | S. cerevisiae deletion strains, locus YMR078C, strain ctf18, stronger effect = lower value 1.01 | S. cerevisiae deletion strains, locus YMR125W, strain sto1, stronger effect = lower value 0.915 | S. cerevisiae deletion strains, locus YMR129W, stronger effect = lower value 1.01 | S. cerevisiae deletion strains, locus YMR205C, strain PFK2, stronger effect = lower value 0.978 | S. cerevisiae deletion strains, locus YMR223W, strain ubp8, stronger effect = lower value 1.04 | S. cerevisiae deletion strains, locus YMR263W, strain SAP30, stronger effect = lower value 0.99 | S. cerevisiae deletion strains, locus YNL067W, strain RPL9B, stronger effect = lower value 0.97 | S. cerevisiae deletion strains, locus YNL071W, strain lat1, stronger effect = lower value 1.03 | S. cerevisiae deletion strains, locus YNL128W, strain TEP1, stronger effect = lower value 0.948 | S. cerevisiae deletion strains, locus YNL153C, strain GIM3, stronger effect = lower value 0.97 | S. cerevisiae deletion strains, locus YNL175C, strain NOP13, stronger effect = lower value 0.963 | S. cerevisiae deletion strains, locus YNL183C, strain NPR1, stronger effect = lower value 0.955 | S. cerevisiae deletion strains, locus YNL197C, strain WHI3, stronger effect = lower value 0.955 | S. cerevisiae deletion strains, locus YNL209W, strain ssb2, stronger effect = lower value 1.01 | S. cerevisiae deletion strains, locus YNL224C, strain SQS1, stronger effect = lower value 0.966 | S. cerevisiae deletion strains, locus YNL233W, strain BNI4, stronger effect = lower value 0.986 | S. cerevisiae deletion strains, locus YNL248C, strain rpa49, stronger effect = lower value 1.02 | S. cerevisiae deletion strains, locus YNL250W, strain rad50, stronger effect = lower value 1.01 | S. cerevisiae deletion strains, locus YNL271C, strain bni1, stronger effect = lower value 1.01 | S. cerevisiae deletion strains, locus YNL298W, strain CLA4, stronger effect = lower value 0.987 | S. cerevisiae deletion strains, locus YNL307C, strain MCK1, stronger effect = lower value 1.04 | S. cerevisiae deletion strains, locus YNL322C, strain KRE1 (second series), stronger effect = lower value 1.01 | S. cerevisiae deletion strains, locus YNL322C, strain KRE1, stronger effect = lower value 1.03 and 1 | S. cerevisiae deletion strains, locus YNR049C, strain mso1, stronger effect = lower value 1.02 | S. cerevisiae deletion strains, locus YNR052C, strain pop2, stronger effect = lower value 1.04 | S. cerevisiae deletion strains, locus YOL006C, strain TOP1, stronger effect = lower value 0.83 | S. cerevisiae deletion strains, locus YOL012C, strain htz1 1.73 | S. cerevisiae deletion strains, locus YOL147C, strain pex11, stronger effect = lower value 1.02 | S. cerevisiae deletion strains, locus YOR001W, strain rrp6, stronger effect = lower value 1.03 | S. cerevisiae deletion strains, locus YOR061W, strain CKA2, stronger effect = lower value 0.967 | S. cerevisiae deletion strains, locus YOR069W, strain VPS5, stronger effect = lower value 1.02 | S. cerevisiae deletion strains, locus YOR070C, strain gyp1, stronger effect = lower value 1.01 | S. cerevisiae deletion strains, locus YOR080W, strain dia2, stronger effect = lower value 1 | S. cerevisiae deletion strains, locus YOR083W, strain WHI5 (second series), stronger effect = lower value 0.869 | S. cerevisiae deletion strains, locus YOR083W, strain WHI5, stronger effect = lower value 1.02 | S. cerevisiae deletion strains, locus YOR106W, strain vam3, stronger effect = lower value 0.975 | S. cerevisiae deletion strains, locus YOR136W, strain idh2, stronger effect = lower value 1.03 | S. cerevisiae deletion strains, locus YOR144C, strain elg1, stronger effect = lower value 1.02 | S. cerevisiae deletion strains, locus YOR184W, strain ser1, stronger effect = lower value 1.03 | S. cerevisiae deletion strains, locus YOR231W, strain MKK1, stronger effect = lower value 0.975 | S. cerevisiae deletion strains, locus YOR265W, strain rbl2, stronger effect = lower value 1.02 | S. cerevisiae deletion strains, locus YOR270C, strain vph1, stronger effect = lower value 0.895 | S. cerevisiae deletion strains, locus YOR290C, strain snf2, stronger effect = lower value 0.995 | S. cerevisiae deletion strains, locus YOR316C, strain cot1, stronger effect = lower value 1.01 | S. cerevisiae deletion strains, locus YPL051W, strain arl3, stronger effect = lower value 1.02 | S. cerevisiae deletion strains, locus YPL055C, strain LGE1, stronger effect = lower value 0.949 | S. cerevisiae deletion strains, locus YPL078C, strain atp4, stronger effect = lower value 1.02 | S. cerevisiae deletion strains, locus YPL106C, strain sse1, stronger effect = lower value 0.944 | S. cerevisiae deletion strains, locus YPL240C, strain hsp82, stronger effect = lower value 1.02 | S. cerevisiae deletion strains, locus YPL241C, strain CIN2, stronger effect = lower value 1.01 and 0.975 | S. cerevisiae deletion strains, locus YPL256C, strain CLN2, stronger effect = lower value 1.02 | S. cerevisiae deletion strains, locus YPR119W, strain clb2, stronger effect = lower value 1.02 | S. cerevisiae deletion strains, locus YPR141C, strain kar3, stronger effect = lower value 1 | S. cerevisiae deletion strains, locus YPR163C, strain tif3, stronger effect = lower value 1.02 | S. cerevisiae deletion strains, locus YPR167C, strain met16, stronger effect = lower value 1.02 | S. cerevisiae deletion strains, strain wtn01, stronger effect = lower value 1.02 | S. cerevisiae strains, strain wild type, stronger effect = lower value 1
